Among the data in PubChem BioAssay are outcome values, retold here.

SMILES strings stand for the structures. Potency and affinity values are given separately. Active and inactive are the calls of the source. A call without a number means that no potency is given here. Unless noted, the rule behind the calls is not given here.

In the first assay the target is Calcium-dependent protein kinase 1 (Plasmodium falciparum (isolate 3D7)) (UniProt P62344). Nature of the assay: PfCDPK1 kinase inhibitors, biochemical, TCAMS library (AID 1159585; cut-off not given, nearly all actives have IC50 up to about 0.98 µM;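 note: inhibitors leave more ATP so luminescence rises with inhibition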). To be noted: recombinant PfCDPK1, Kinase-Glo ATP depletion luminescence. On the technique in general: In Kinase-Glo more light means more ATP remaining.
Chain of Calcium-dependent protein kinase 1 (Plasmodium falciparum (isolate 3D7)) (P62344 whole entry, looked up): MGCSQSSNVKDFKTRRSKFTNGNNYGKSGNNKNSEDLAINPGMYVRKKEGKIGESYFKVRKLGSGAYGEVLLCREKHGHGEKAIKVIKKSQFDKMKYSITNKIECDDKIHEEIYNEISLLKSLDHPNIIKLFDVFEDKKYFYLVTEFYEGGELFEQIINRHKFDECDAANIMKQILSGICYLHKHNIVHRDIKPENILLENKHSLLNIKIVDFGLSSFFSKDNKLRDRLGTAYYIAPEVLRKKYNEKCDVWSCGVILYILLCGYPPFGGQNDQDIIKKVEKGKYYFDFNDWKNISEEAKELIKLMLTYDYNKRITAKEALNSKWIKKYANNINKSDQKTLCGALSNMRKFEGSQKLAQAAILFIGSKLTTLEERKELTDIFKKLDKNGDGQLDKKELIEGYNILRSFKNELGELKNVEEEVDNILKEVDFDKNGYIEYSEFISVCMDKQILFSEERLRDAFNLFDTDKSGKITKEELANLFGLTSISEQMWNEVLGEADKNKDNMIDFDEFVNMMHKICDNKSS
For `Cc1cc(OCCN2CCCCC2)ccc1NC(=O)c1cccc2c(=O)n(Cc3ccc(Cl)cc3)cnc12`, the outcome was inactive.

As to `COc1ccc(CNCc2ccccc2)cc1-c1ccc(S(=O)(=O)NCCN2CCCC2)c(C)c1`, the result was inactive.

On to `COc1cc2ncnc(Nc3ccc(OCc4ccccc4)c(C(F)(F)F)c3)c2cc1OC`, for which the outcome was inactive.

Regarding `c1cc(CNC2Cc3ccccc3C2)cc(-c2cnc(N3CCNCC3)nc2)c1`, the outcome was inactive.

Turning to `COc1ccc(NC(=O)[C@H](CC(C)C)Nc2cc(C)nc(Nc3ccccc3)n2)cc1`, the result was inactive.

For the compound `O=C(Nc1cccc(-c2ccc(NCCCN3CCCC3)nc2)c1)c1ccccc1`, the result was inactive.

Consider `CNC(=S)NN=C(C)c1ccccn1`, for which the outcome was inactive.

Consider `CCN(CC)CCN(Cc1ccc(-c2ccc(C(F)(F)F)cc2)cc1)C(=O)Cn1c(CCc2c(F)cc(F)cc2F)nc(=O)c2ccccc21`, for which the result was inactive.

`Cc1cc(NCCC(=O)Nc2ccccc2)nc(NCCOc2ccccc2)n1`: the outcome was inactive.

Regarding `CCOC(=O)c1[nH]c2ccc(F)cc2c1NC(=O)CN1CCN(c2cccc(C(F)(F)F)c2)CC1`, the result was inactive.

Take `C=CCOc1ccc2ccccc2c1CNCCCCCCNCc1c(OCC=C)ccc2ccccc12`: the result was inactive.

For the compound `Cc1cc(N2CCOCC2)nc(Nc2ccc(NC(=O)Nc3ccc(F)cc3)cc2)n1`, the outcome was inactive.

In the case of `CC(C)CNCc1cccc(-c2cccc(CN(CCN(C)C)C(=O)Nc3ccccc3)c2)c1`, the outcome was inactive.

Take `CC(C)(C)NCC(O)COc1ccc(Cl)cc1C1=NNC(=O)CC1` (stereo not given): the result was inactive.

Take `Cc1cc(CNCCCCCCNCc2ccc(Cl)cc2)ccc1O`: the outcome was inactive.

For the compound `CC(=O)Nc1ccc(CNCCc2ccc(NC(=O)c3cc(Cl)cc(Cl)c3)cc2)cc1`, the result was inactive.

Take `NS(=O)(=O)c1cccc(-c2ccc3nccc(-c4cccc(S(N)(=O)=O)c4)c3c2)c1`: the result was inactive.

In the case of `CC(=O)Nc1ccc(C(=O)Nc2cccc(-c3ccc(-c4nc5ccc(C(F)(F)F)cc5[nH]4)s3)c2)cn1`, the outcome was inactive.

With `COC(=O)c1cccc(CN(CCC(O)(C(F)(F)F)C(F)(F)F)C(=O)CC2CCCC2)c1`, the result was inactive.

Regarding `Cc1cc(C2CCN(CCCCNC(=O)c3ccc(NC(=O)c4ccc(Cl)cc4)cc3)CC2)c(C)cc1OCc1ccccn1`, the outcome was inactive.

For `CC(=O)Nc1ccc(C(=O)Nc2ccc(-c3cccc(-c4nc5ccc(C(F)(F)F)cc5[nH]4)c3)cc2)cn1`, the outcome was inactive.

Take `Cc1cccc2[nH]c(-c3cccc(-c4ccc(NC(=O)Nc5cccc(C#N)c5)cc4)c3)nc12`: the result was inactive.

With `CN(C)CCN1CCN(CCCN2c3ccccc3Sc3ccc(C(F)(F)F)cc32)CC1`, the result was inactive.

Consider `COc1cc(C)nc2ccc(NC(=O)COCC(=O)Nc3ccc4nc(C)cc(OC)c4c3)cc12`, for which the outcome was inactive.

With `Cc1nnc(N2C(=N)SC(=Cc3ccc(-c4ccc(OC(F)(F)F)cc4)o3)C2=O)s1`, the result was inactive.

For the compound `CCCNC(=O)c1cncc(-c2ccc(CNCCCc3ccccc3)cc2)c1`, the result was inactive.

Regarding `CC(C)CCN(Cc1cncn1Cc1cccc(C(F)(F)F)c1)C(=O)c1cncc(-c2ccccc2)c1`, the result was inactive.

Regarding `COc1ccc(CNCc2ccc(F)cc2)cc1-c1cccc(S(=O)(=O)NCCN2CCCC2)c1`, the outcome was inactive.

On to `CN(C)c1ccc(-c2csc(C(=O)NC3CCN(Cc4ccc(C(C)(C)C)cc4)C3)c2)cc1` (stereo not given), for which the result was inactive.

With `Cc1ccc(S(=O)Cc2ccc(Cl)cc2)cc1` (stereo not given), the outcome was inactive.

Turning to `CCN(CC)CCNC(=O)c1ccc(NC(=O)c2cc3c(C)nn(-c4ccc(Cl)cc4)c3s2)cc1`, the result was inactive.

Turning to `Cc1cccc(CN2CCCN(Cc3ccc(C(=O)Nc4ccc(Cl)cc4)cc3)CC2)c1`, the outcome was inactive.

`OC(CNCc1ccccc1OCc1ccccc1)c1cccc(C(F)(F)F)c1` (stereo not given): the result was inactive.

In the case of `CS(=O)(=O)CCNCc1ccc(-c2ccc3c(Nc4ccc(Cl)cc4F)ccnc3c2)o1`, the outcome was inactive.

Turning to `CC1(C)N=C(N)N=C(N)N1OCc1nc(N)nc(Nc2ccccc2)n1`, the outcome was inactive.

In the case of `CCCCCCNC(=O)c1nn(CCN2CCC(N3CCCC3)CC2)cc1-c1ccc(Cl)c(Cl)c1`, the outcome was inactive.

As to `Cc1cccc(-c2nn(-c3ccccc3)c3[nH]c(=O)c(CNC4CCCC4)cc23)c1`, the outcome was inactive.

Take `O=C(NC1CCN(c2ccnc3ccccc23)C1)c1cccc(C(F)(F)F)c1` (stereo not given): the outcome was inactive.

Regarding `CSc1cccc(NC(=O)c2cc3ccccc3oc2=O)c1`, the outcome was inactive.

For `Cc1cc(Nc2cc(Cl)cc(Cl)c2)nc(N)n1`, the outcome was inactive.

The target in the next assay is Plasmodium falciparum protein kinase 6 (PK6, PF3D7_1337100) (UniProt Q8IDW1). Nature of the assay: PfPK6 kinase inhibitors, biochemical, TCAMS library (AID 1159586). The conditions noted are these: recombinant PfPK6, Kinase-Glo ATP depletion luminescence.
Chain of Plasmodium falciparum protein kinase 6 (PK6, PF3D7_1337100) (Q8IDW1 1-305): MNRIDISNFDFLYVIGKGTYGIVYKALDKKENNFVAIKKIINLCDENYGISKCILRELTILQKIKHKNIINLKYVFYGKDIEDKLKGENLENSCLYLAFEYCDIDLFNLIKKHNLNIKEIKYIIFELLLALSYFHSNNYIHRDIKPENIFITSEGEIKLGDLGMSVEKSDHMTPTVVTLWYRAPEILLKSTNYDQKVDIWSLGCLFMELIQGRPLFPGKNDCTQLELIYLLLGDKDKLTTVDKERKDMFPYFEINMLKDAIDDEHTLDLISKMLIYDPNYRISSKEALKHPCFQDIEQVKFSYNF
For the compound `Cc1cc(OCCN2CCCCC2)ccc1NC(=O)c1cccc2c(=O)n(Cc3ccc(Cl)cc3)cnc12`, the result was inactive.

For `COc1ccc(CNCc2ccccc2)cc1-c1ccc(S(=O)(=O)NCCN2CCCC2)c(C)c1`, the result was inactive.

Turning to `COc1cc2ncnc(Nc3ccc(OCc4ccccc4)c(C(F)(F)F)c3)c2cc1OC`, the result was inactive.

`c1cc(CNC2Cc3ccccc3C2)cc(-c2cnc(N3CCNCC3)nc2)c1`: the result was inactive.

`COc1ccc(NC(=O)[C@H](CC(C)C)Nc2cc(C)nc(Nc3ccccc3)n2)cc1`: the result was inactive.

Consider `O=C(Nc1cccc(-c2ccc(NCCCN3CCCC3)nc2)c1)c1ccccc1`, for which the result was inactive.

As to `CNC(=S)NN=C(C)c1ccccn1`, the outcome was inactive.

In the case of `CCN(CC)CCN(Cc1ccc(-c2ccc(C(F)(F)F)cc2)cc1)C(=O)Cn1c(CCc2c(F)cc(F)cc2F)nc(=O)c2ccccc21`, the outcome was inactive.

As to `Cc1cc(NCCC(=O)Nc2ccccc2)nc(NCCOc2ccccc2)n1`, the result was inactive.

As to `CCOC(=O)c1[nH]c2ccc(F)cc2c1NC(=O)CN1CCN(c2cccc(C(F)(F)F)c2)CC1`, the result was inactive.

For the compound `C=CCOc1ccc2ccccc2c1CNCCCCCCNCc1c(OCC=C)ccc2ccccc12`, the result was inactive.

Take `Cc1cc(N2CCOCC2)nc(Nc2ccc(NC(=O)Nc3ccc(F)cc3)cc2)n1`: the outcome was inactive.

With `CC(C)CNCc1cccc(-c2cccc(CN(CCN(C)C)C(=O)Nc3ccccc3)c2)c1`, the result was inactive.

On to `CC(C)(C)NCC(O)COc1ccc(Cl)cc1C1=NNC(=O)CC1` (stereo not given), for which the result was inactive.

`Cc1cc(CNCCCCCCNCc2ccc(Cl)cc2)ccc1O`: the result was inactive.

`CC(=O)Nc1ccc(CNCCc2ccc(NC(=O)c3cc(Cl)cc(Cl)c3)cc2)cc1`: the outcome was inactive.

In the case of `NS(=O)(=O)c1cccc(-c2ccc3nccc(-c4cccc(S(N)(=O)=O)c4)c3c2)c1`, the result was inactive.

Take `CC(=O)Nc1ccc(C(=O)Nc2cccc(-c3ccc(-c4nc5ccc(C(F)(F)F)cc5[nH]4)s3)c2)cn1`: the outcome was inactive.

As for `COC(=O)c1cccc(CN(CCC(O)(C(F)(F)F)C(F)(F)F)C(=O)CC2CCCC2)c1`, the result was inactive.

Take `Cc1cc(C2CCN(CCCCNC(=O)c3ccc(NC(=O)c4ccc(Cl)cc4)cc3)CC2)c(C)cc1OCc1ccccn1`: the result was inactive.

Consider `CC(=O)Nc1ccc(C(=O)Nc2ccc(-c3cccc(-c4nc5ccc(C(F)(F)F)cc5[nH]4)c3)cc2)cn1`, for which the outcome was inactive.

As to `Cc1cccc2[nH]c(-c3cccc(-c4ccc(NC(=O)Nc5cccc(C#N)c5)cc4)c3)nc12`, the result was inactive.

`CN(C)CCN1CCN(CCCN2c3ccccc3Sc3ccc(C(F)(F)F)cc32)CC1`: the result was inactive.

Turning to `COc1cc(C)nc2ccc(NC(=O)COCC(=O)Nc3ccc4nc(C)cc(OC)c4c3)cc12`, the result was inactive.

`Cc1nnc(N2C(=N)SC(=Cc3ccc(-c4ccc(OC(F)(F)F)cc4)o3)C2=O)s1`: the outcome was inactive.

Consider `CCCNC(=O)c1cncc(-c2ccc(CNCCCc3ccccc3)cc2)c1`, for which the outcome was inactive.

`CC(C)CCN(Cc1cncn1Cc1cccc(C(F)(F)F)c1)C(=O)c1cncc(-c2ccccc2)c1`: the result was inactive.

With `COc1ccc(CNCc2ccc(F)cc2)cc1-c1cccc(S(=O)(=O)NCCN2CCCC2)c1`, the outcome was inactive.

Turning to `CN(C)c1ccc(-c2csc(C(=O)NC3CCN(Cc4ccc(C(C)(C)C)cc4)C3)c2)cc1` (stereo not given), the result was inactive.

`Cc1ccc(S(=O)Cc2ccc(Cl)cc2)cc1` (stereo not given): the result was inactive.

On to `CCN(CC)CCNC(=O)c1ccc(NC(=O)c2cc3c(C)nn(-c4ccc(Cl)cc4)c3s2)cc1`, for which the result was inactive.

As to `Cc1cccc(CN2CCCN(Cc3ccc(C(=O)Nc4ccc(Cl)cc4)cc3)CC2)c1`, the outcome was inactive.

`OC(CNCc1ccccc1OCc1ccccc1)c1cccc(C(F)(F)F)c1` (stereo not given): the result was inactive.

`CS(=O)(=O)CCNCc1ccc(-c2ccc3c(Nc4ccc(Cl)cc4F)ccnc3c2)o1`: the outcome was inactive.

On to `CC1(C)N=C(N)N=C(N)N1OCc1nc(N)nc(Nc2ccccc2)n1`, for which the result was inactive.

As to `CCCCCCNC(=O)c1nn(CCN2CCC(N3CCCC3)CC2)cc1-c1ccc(Cl)c(Cl)c1`, the outcome was inactive.

In the case of `Cc1cccc(-c2nn(-c3ccccc3)c3[nH]c(=O)c(CNC4CCCC4)cc23)c1`, the result was inactive.

As for `O=C(NC1CCN(c2ccnc3ccccc23)C1)c1cccc(C(F)(F)F)c1` (stereo not given), the outcome was inactive.

On to `CSc1cccc(NC(=O)c2cc3ccccc3oc2=O)c1`, for which the outcome was inactive.

For the compound `Cc1cc(Nc2cc(Cl)cc(Cl)c2)nc(N)n1`, the result was inactive.
